Inconclusive results are not listed. The source made the active and inactive calls. Calls come from the whole dose curve; as a rule, active = well fitted inhibition curve with a large enough effect; inconclusive = small, poorly fitted or top-dose-only effect; inactive = flat fitted curve, though single readings scatter.
System: HEK293
Assay: Cytotoxic Profiling of Annotated Libraries Using Quantitative High-Throughput Screening (AID 1296008); note: nearly all actives have a fitted effect of over 60% in size
Settings: Five cell lines viability, CellTiter-Glo ATP luminescence, 48-72 h; max response: hits give low values
In short: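 Cells exposed to compounds for 48 or 72 hr at 37 degrees Celsius. Viability read as ATP-coupled luminescence with CellTiter-Glo after 10 min at room temperature.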

Structure (SMILES) | outcome
CC(=O)NCCCCn1c2c(c3ccccc31)C(=O)NCC2 | inactive
Cc1nnc(C(C)C)n1C1CC2CCC(C1)N2CCC(NC(=O)C1CCC(F)(F)CC1)c1ccccc1 (stereo not given) | inactive
CC1=CC[C@]2(C(=O)O[C@@H]3O[C@H](CO[C@@H]4O[C@H](CO)[C@@H](O[C@@H]5O[C@@H](C)[C@H](O)[C@@H](O)[C@H]5O)[C@H](O)[C@H]4O)[C@@H](O)[C@H](O)[C@H]3O)CC[C@]3(C)C(CCC4[C@@]5(C)C[C@@H](O)[C@H](O)[C@@](C)(CO)C5CC[C@]43C)C2C1C (stereo not given in full) | inactive
COc1ccc(/C=C/C(=O)O[C@@H]2[C@@H](O)[C@H](C)O[C@@H](OC3C4C=COC(O[C@@H]5O[C@H](CO)[C@@H](O)[C@H](O)[C@H]5O)C4C4(CO)OC34)[C@@H]2O)cc1OC (stereo not given in full) | inactive
C=C(C)[C@H]1C[C@@H](O)C(=C)CC[C@@H](O)C(=C)[C@@H](O)C1 | inactive
CC1(C)CC2C(O)C3=C(CC(C)(O)C2C1)C(=O)OC3O (stereo not given) | inactive
Oc1ccc([C@H]2COc3cc(O)ccc3C2)cc1 | inactive
CC(=C/C(=O)O)/C=C/[C@]1(O)[C@@]2(C)CO[C@]1(C)C[C@H](O[C@@H]1O[C@H](CO)[C@@H](O)[C@H](O)[C@H]1O)C2 | inactive
C[C@@H]1C(=O)O[C@H]2[C@H]1CC[C@@]1(C)C(=O)C=C[C@](C)(O)[C@H]21 | inactive
CC1(C)C[C@H]2C3=CCC4[C@@]5(C)CC[C@H](O[C@H]6O[C@H](C(=O)O)[C@@H](O)[C@H](O)[C@H]6O[C@H]6O[C@H](CO)[C@@H](O)[C@H](O)[C@H]6O[C@@H]6O[C@H](CO)[C@@H](O)[C@H](O)[C@H]6O)[C@](C)(CO)C5CC[C@@]4(C)[C@]3(C)CC[C@@]2(C)[C@H](O[C@@H]2OC[C@H](O)[C@H](OC3O[C@H](CO)[C@@H](O)[C@H](O)[C@H]3O)[C@H]2O)[C@@H]1O (stereo not given in full) | inactive

From PubChem BioAssay (NCATS)
